High-throughput results (PubChem BioAssay)
Sampled rows, rich in hits. Any-hit rate of the full collection: about 8.7%.
G9a block: G9a (human) methyltransferase inhibition. Q96KQ7. G9a H3K9 monomethylation, AlphaScreen, 2 h. Potency, µM (top dose mostly 102 µM), for the others: top-dose activity, negative = inhibition, usual class: inhibitors. 350,000 compounds, 8.8% hits; further: on the % scale 0 is the no-effect control and ±100 the full control effect; nearly all actives have a fitted effect of over 75% in size
Target sequence (Q96KQ7 913-1193 limits assumed): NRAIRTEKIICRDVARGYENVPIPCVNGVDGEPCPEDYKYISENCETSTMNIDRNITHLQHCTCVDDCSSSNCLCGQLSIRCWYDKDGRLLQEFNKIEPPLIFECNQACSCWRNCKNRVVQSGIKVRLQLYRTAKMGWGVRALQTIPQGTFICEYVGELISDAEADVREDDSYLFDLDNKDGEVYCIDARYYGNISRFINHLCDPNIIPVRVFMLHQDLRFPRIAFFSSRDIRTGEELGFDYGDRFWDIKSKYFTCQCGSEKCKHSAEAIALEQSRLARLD
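Quantitative HTS format: methyltransferase activity on a biotin-tagged H3K9 peptide is measured by AlphaScreen, using a rabbit anti-monomethyl-H3K9 antibody with streptavidin donor and anti-IgG acceptor beads. Final levels are 20 nM enzyme, 500 nM peptide, 20 uM SAM; 2 h RT.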
BAZ2B inh: inhibitors of human BAZ2B bromodomain | Q9UIF8 | AlphaScreen BAZ2B-H3K14Ac peptide displacement | Potency, µM (highest dose often 114 µM), without a hit: at the highest dose activity change, negative = inhibition, hits mostly inhibitors | 360,000 compounds, 4.4% hits | AID 504333; further: on the % scale 0 is the no-effect control and ±100 the full control effect; nearly all actives have a fitted effect of over 60% in size
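Multi-concentration screen (max 110 uM) measuring displacement of acetylated histone H3 peptide from BAZ2B by AlphaScreen, using 50 nM protein, 50 nM peptide and 10 ug/mL streptavidin donor plus Ni-chelate acceptor beads.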
ALOX12 inh: blocks human arachidonate 12S-lipoxygenase; Potency, µM (top dose mostly 108 µM), without a hit: at the top dose activity change, negative = inhibition, actives largely listed as inhibitors; purified 12hLO, xylenol orange hydroperoxide absorbance; 580,000 compounds, 1.1% hits; P18054; further: on the % scale 0 is the no-effect control and ±100 the full control effect
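Purified human 12hLO at 150 nM in 25 mM Hepes, 0.01% Triton X-100, pH 7.0, preincubated 15 min at room temperature with compound. Reaction started with 40 uM arachidonic acid, 30 min at room temperature. Hydroperoxide measured by Fe-xylenol orange, 573/405 nm absorbance ratio.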
JMJD2A Tudor inh: inhibitors of human JMJD2A Tudor domain. O75164. AlphaScreen JMJD2A-Tudor / H3K4me3 peptide binding. Potency, µM (series often up to 114 µM), for the others: at the highest dose activity change, negative = inhibition, actives largely listed as inhibitors. 390,000 compounds, 4.4% hits; further: on the % scale 0 is the no-effect control and ±100 the full control effect; nearly all actives have a fitted effect of over 50% in size
Sfp inh: blocks B. subtilis Sfp PPTase activity | Potency, µM, inactives show largest response in the series, negative = inhibition, most hits filed as inhibitors | AID 1490 | Biochemical Sfp PPTase activity, qHTS | 310,000 compounds, 3.5% hits;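 further: the enzyme is Sfp with the accession as filed and its product quenches rhodamine fluorescence; 0% = enzyme reaction without inhibitor and -100% = no enzyme wells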
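Fluorescence-quenching assay: 15 nM Sfp-PPTase preincubated 15 min at room temperature with compound, then 5 uM rhodamine-CoA and 12.5 uM BHQ-2-labelled YbbR peptide added. Fluorescence (ex 525/em 598 nm) read at start and after 30 min; difference gives rate.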
HP1b binding inh: inhibitors of HP1-beta chromodomain binding to methylated histone tails. P83916. AlphaScreen HP1-beta / biotin-H3K9me3 peptide binding. Potency, µM (top dose mostly 114 µM), for inactives: at the highest dose activity change, negative = inhibition, usual class: inhibitors. 390,000 compounds, 0.56% hits. AID 540317; further: nearly all actives have a fitted effect of over 70% in size
Target sequence (P83916 whole entry, looked up): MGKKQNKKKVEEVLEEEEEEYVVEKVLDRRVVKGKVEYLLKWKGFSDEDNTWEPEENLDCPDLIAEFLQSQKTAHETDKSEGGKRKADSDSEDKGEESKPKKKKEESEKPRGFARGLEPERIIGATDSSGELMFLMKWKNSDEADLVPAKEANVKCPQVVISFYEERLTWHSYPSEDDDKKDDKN
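AlphaScreen: HP1-beta (50 nM) preformed 30 min with biotin-H3(1-18)K9me3 peptide (50 nM) in PBS pH 7.4, 0.01% Tween-20. Compound added for 30 min at RT, then streptavidin donor/nickel chelate acceptor beads (10 ug/mL) for 30 min.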
Starred values were filed as active, the others as inactive; ! = not active in a repeat; [ ] = another dose, or the depositor's remark. The call rests on the fitted dose curve; in most records, active means well fitted curve in the direction sought with a large enough effect; inconclusive means small, poorly fitted or top-dose-only effect, or another doubt; inactive means no such curve, though single readings can be large; an effect the other way counts as inactive or inconclusive. Potency means the concentration at half of the fitted maximal effect.

CN(C)c1ccc(/C=C2/C(=O)N(c3ccc([N+](=O)[O-])cc3)N=C2N2CCOCC2)cc1 was read as G9a block -6%[0.501 µM], BAZ2B inh 7.1µM* and Sfp inh -17%.
COc1ccc(C(=O)N2C[C@@H]3C[C@H](C2)c2ccc(NS(=O)(=O)c4cccc(F)c4)c(=O)n2C3)cc1 was read as ALOX12 inh -19%.
Screening COc1cc(-c2ncc3ccccn23)cc(OC)c1OC returned G9a block 25µM*, BAZ2B inh 45µM*, ALOX12 inh inconclusive, JMJD2A Tudor inh 11µM*, Sfp inh 50µM* and HP1b binding inh 50µM*.
For N#Cc1ccc(-c2nc3ccc(Cl)cn3c2Cc2cccc(Cl)c2)cc1 the results were ALOX12 inh 35µM*.
`COc1cc2c(cc1OC)Cc1cc(OC)c(OC)cc1Cc1cc(OC)c(OC)cc1C2` gave G9a block -15%[2.33 µM] and Sfp inh 2%.
For CC(C)[C@@H]1CN(C(=O)c2scc3c2CCCC3)C[C@H]1NS(C)(=O)=O the results were ALOX12 inh 3%.
`COc1ccc(NC(=O)CN2CCN(CC(=O)Nc3ccccc3F)CC2)c(OC)c1` gave G9a block 32µM*!, BAZ2B inh 9%, ALOX12 inh -16%, JMJD2A Tudor inh -11%, Sfp inh 4% and HP1b binding inh 42%.
Screening Cc1ccc(CN2CCCNC2=O)cc1 returned G9a block -6%, BAZ2B inh inconclusive, ALOX12 inh 16%, JMJD2A Tudor inh -15%, Sfp inh 16% and HP1b binding inh 3%.
Screening N#Cc1cccc(NC(=O)Nc2ccc(=O)n3c2[C@@H]2C[C@@H](CN(C(=O)COc4ccccc4)C2)C3)c1 returned ALOX12 inh -3%.
Screening O=C(c1ccncc1)N1CCC(n2c(=O)[nH]c3ccccc32)CC1 returned ALOX12 inh -24%[176 µM].
O=C1CCN(C(=O)c2cccs2)CCCCCCN1 was read as ALOX12 inh 41%.
`O=C(NC(=S)Nc1cccnc1)c1cccs1` gave G9a block inconclusive, BAZ2B inh -23%, ALOX12 inh inconclusive, JMJD2A Tudor inh inconclusive, Sfp inh 56µM* and HP1b binding inh 11%.
CCCCCC(=O)Nc1cccc(C2=NOC3(C2)C[C@@H](C(N)=O)N(C(=O)c2cc([N+](=O)[O-])cc([N+](=O)[O-])c2)C3)c1 (stereo partly drawn) was read as G9a block inconclusive, BAZ2B inh -31%, ALOX12 inh inconclusive, JMJD2A Tudor inh inconclusive, Sfp inh -1% and HP1b binding inh -4%.
For Cc1oc(C(C)(C)C)cc1C(=O)N1CCCC1C(=O)O (stereo not drawn) the results were G9a block -5%[59 µM], BAZ2B inh -3%, ALOX12 inh 0%, JMJD2A Tudor inh 100µM*, Sfp inh 25% and HP1b binding inh 7%.
CNC(=O)CN(C1CCCCC1)S(=O)(=O)c1ccc(OC)c(Cl)c1 was read as G9a block 50µM*, BAZ2B inh 4%, ALOX12 inh 25%, JMJD2A Tudor inh -6%, Sfp inh 5% and HP1b binding inh 9%.
For CCCN1C(=O)CCc2cc(NC(=O)c3ccc4c(c3)OCO4)ccc21 the results were ALOX12 inh 45%.
For CCOC(=O)c1c(-c2cc(OC)c(OC)c(OC)c2)csc1N the results were ALOX12 inh -17%.
CCn1nnc(NC(=O)Cc2ccc(Cl)cc2)n1 was read as G9a block 13%, BAZ2B inh -14%, ALOX12 inh inactive, JMJD2A Tudor inh -13%, Sfp inh -3% and HP1b binding inh 32%.
For CC(C)(C)OC(=O)N1Cc2ccccc2C[C@H]1C(=O)N1CCC[C@H]1C(=O)O the results were G9a block 18µM*, BAZ2B inh 2%, ALOX12 inh -13%, JMJD2A Tudor inh -3%, Sfp inh 8% and HP1b binding inh 6%.
For O=C(O)CCCNC(=O)c1cccc(C(=O)NCCCC(=O)O)n1 the results were G9a block 20µM*, BAZ2B inh inconclusive, ALOX12 inh -6%, JMJD2A Tudor inh inconclusive, Sfp inh -2% and HP1b binding inh -2%.
For Cc1cc(Cl)c(OCCOCCN2CCNCC2)c(Cl)c1 the results were ALOX12 inh inconclusive, JMJD2A Tudor inh -5% and HP1b binding inh 31%.
Screening CN1CCC(OC2CCN(C(=O)c3ccc(F)cc3F)CC2)CC1 returned ALOX12 inh 49%.
Clc1cccc(-c2nn3c(-c4ccc5ccccc5n4)nnc3s2)c1 was read as ALOX12 inh 35µM*.
Screening CCOC(=O)N1CCN(c2cc(NCCC(=O)O)c3c4c(onc24)-c2ccccc2C3=O)CC1 returned G9a block inconclusive, BAZ2B inh 28µM*, JMJD2A Tudor inh 56µM*, Sfp inh -24% and HP1b binding inh -90%.
Screening COC(=O)CC1=C(C(=O)OC)C(c2cccs2)C(C#N)=C(N)O1 (stereo not drawn) returned G9a block inconclusive, BAZ2B inh 4%, ALOX12 inh -4%, JMJD2A Tudor inh -31%, Sfp inh inconclusive and HP1b binding inh 64%.
`Cc1ccc(C2C(C#N)=C(N)Oc3n[nH]c(-c4ccccc4)c32)o1` (stereo not drawn) gave G9a block 22µM*, BAZ2B inh inconclusive, ALOX12 inh 8%, JMJD2A Tudor inh 16µM*, Sfp inh inconclusive and HP1b binding inh inconclusive.
`COc1cccc(OC)c1OCc1cc(C2C3CCCC=C3C(C#N)=C(N)C2(C#N)C#N)c(C)cc1C` (stereo not drawn) gave BAZ2B inh inconclusive, ALOX12 inh inconclusive, JMJD2A Tudor inh inconclusive, Sfp inh 56µM* and HP1b binding inh 15%.
`CCN1CCc2nc3sc(C(=O)c4ccccc4)c(N)c3cc2C1` gave G9a block 11µM*, BAZ2B inh -33%[57.1 µM], ALOX12 inh inconclusive, JMJD2A Tudor inh inconclusive and HP1b binding inh 0%.
Cc1cc(I)ccc1NC1CCOC1=O (stereo not drawn) was read as ALOX12 inh -18%.
Screening NC(=O)c1ccccc1OCc1coc(-c2ccc(F)cc2)n1 returned ALOX12 inh 11%.
